Screen size: about 220,000 compounds; about 830 (0.38%) were called active. The list is a sample of the results. Results with a measured potency or affinity are listed apart. A number with no mark means an inactive call.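 The calls were made as follows: active = compound inhibiting the enzyme by more than half at any dose during confirmatory dose-response retesting; inconclusive = strong single-dose inhibitors picked by rank but not retested; inactive = the rest.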
target: Leucine aminopeptidase (Plasmodium falciparum (isolate 3D7)) (UniProt Q8IL11); assay: P. falciparum M17LAP inhibitors, primary screen, biochemical, fluorogenic H-Leu-NHMec substrate, 1536-well (AID 1619); settings: recombinant M17LAP, H-Leu-NHMec fluorogenic kinetic assay; at 30 µM; stronger effect = higher value;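 also: plate controls were full reaction with DMSO carrier for no effect and no enzyme background for full effect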
Sequence (Q8IL11 whole entry, looked up): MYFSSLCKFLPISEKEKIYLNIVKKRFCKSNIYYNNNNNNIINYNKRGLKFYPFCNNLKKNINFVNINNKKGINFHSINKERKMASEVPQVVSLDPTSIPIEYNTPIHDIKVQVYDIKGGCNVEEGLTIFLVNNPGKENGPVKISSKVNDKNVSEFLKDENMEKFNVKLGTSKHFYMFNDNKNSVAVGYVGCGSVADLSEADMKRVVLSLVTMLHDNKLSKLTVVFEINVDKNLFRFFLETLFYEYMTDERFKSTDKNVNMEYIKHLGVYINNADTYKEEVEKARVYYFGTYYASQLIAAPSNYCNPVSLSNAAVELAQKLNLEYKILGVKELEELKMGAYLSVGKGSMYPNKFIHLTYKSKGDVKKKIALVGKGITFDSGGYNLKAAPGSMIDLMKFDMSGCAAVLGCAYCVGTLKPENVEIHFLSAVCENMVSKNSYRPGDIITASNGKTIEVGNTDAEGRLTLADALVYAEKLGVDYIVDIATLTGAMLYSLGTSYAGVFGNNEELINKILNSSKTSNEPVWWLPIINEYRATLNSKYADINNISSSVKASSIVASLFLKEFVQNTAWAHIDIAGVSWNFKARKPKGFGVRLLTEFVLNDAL

| SMILES | inhibition |
| --- | --- |
| Cc1nn(Cc2c(Cl)cccc2Cl)c(C)c1NC(=O)CCCn1nc(C)c([N+](=O)[O-])c1C | -7.34% |
| CCOc1ccc(NC(=S)NN2C(C)CCCC2C)cc1 (stereo not given) | -3.03% |
| C[C@@H]1NC(=O)c2cc([N+](=O)[O-])cc(I)c2OCC[C@@H](C(N)=O)NC(=O)[C@H](CCCCN)NC1=O | 21.6% |
| CCCCC(=O)NC(=S)Nc1cccc(NC(=O)c2ccccc2)c1 | 2.99% |
| O=C(NCc1ccc2c(c1)OCO2)C1CCC(CNc2c(N3CCCC3)c(=O)c2=O)CC1 (stereo not given) | 9.79% |
| Cc1noc(C)c1CSCc1ccc(Cl)cc1 | 2.99% |
| COc1ccc(-c2nc(=S)n3ccsc3n2)cc1OC | -2.9% |
| O=C(NCc1ccccc1)N1CCN(c2ccc(F)cc2)CC1 | 13.1% |
| O=C(c1ccc(S(=O)(=O)N2CCOCC2)cc1)N1CCOCC1 | -9.29% |
| Cc1cc(C)cc(-n2c(SCC(=O)NCc3ccc4c(c3)OCO4)nc3ccccc3c2=O)c1 | 19.8% |
| O=C1CCCC/C1=C/Nc1ccc(S(=O)(=O)Nc2ncccn2)cc1 | 6.19% |
| Cc1cc(C)nc(NS(=O)(=O)c2ccc(Br)cc2)n1 | 15.3% |
| C=CCOC(=O)c1c(C)nc2cc3c(cc2c1C)OCO3 | 9.48% |
| Cc1ccc(C(=O)CC(C(=O)O)n2cnc([N+](=O)[O-])n2)cc1 (stereo not given) | 11.1% |
| O=C(c1ccco1)c1cn(CC(=O)N2CCCCC2)c2ccccc12 | 33.5% |
| O=C(NCc1cccs1)C(=O)c1cn(CC(=O)N2CCCC2)c2ccccc12 | 24.7% |
| O=C(NCc1ccco1)C(=O)c1cn(CC(=O)N2CCCCC2)c2ccccc12 | 8.43% |
| CCN(CC)C(=O)Cn1cc(C(=O)C(=O)NCc2ccco2)c2ccccc21 | 25.3% |
| Cc1ccc(N=C(NO)c2nonc2N)c(C)c1 | 14.3% |
| O=C(Cn1c(=O)oc2ccccc21)NCCc1ccccc1Cl | 1.7% |
| NC(=S)c1ncc(C(F)(F)F)cc1Cl | -12.7% |
| CC(C)NC(=O)c1cnc(Sc2ncc(C(F)(F)F)cc2Cl)n1C | 6.92% |
| O=C(c1cc[n+]([O-])cc1)N1CCc2c([nH]c3ccccc23)C1c1ccccc1Cl (stereo not given) | 15.1% |
| O=C(c1nc(-c2ccccc2)n(-c2ccccc2)n1)N1CCN(S(=O)(=O)c2ccccc2)CC1 | -12.4% |
| CCOc1ccc(C(=O)NCC(=O)OCc2cc(C(C)=O)ccc2OC)cc1 | 3.31% |
